# Source: PubChem BioAssay AID493210 (National Center for Advancing Translational Sciences (NCATS), 2011)
# Some of the results follow. The source made the active and inactive calls. The call rests on the fitted dose curve.
# Biological target: Aldehyde dehydrogenase 1A1 (Homo sapiens) (UniProt P00352)
# Assay: Inhibitors of Aldehyde Dehydrogenase 1 (ALDH1A1): Followup Confirmation and Counterscreen
# Details: purified ALDH1A1, NADH fluorescence, propionaldehyde/NAD+
# Excerpt: Aldehyde dehydrogenase 1 (ALDH1A1) catalyzes the NAD+ dependent oxidation of a variety of endogenous and exogenous aldehydes to the corresponding carboxylic acids. The enzyme is the critical step in the metabolic activation of retinoic acid, which plays essential roles as nuclear receptor ligand. […] See [1] through for more information on ALDH1A1. Inhibition of ALDH1A1 activity was screened by utilizing propionaldehyde as an electron donor and NAD+ as an electron acceptor/cofactor. An increase in the fluorescence intensity due to conversion of NAD+ to NADH was used to measure the enzyme activity. See [5] for screening methodology used. References: [1] Manzer R, Qamar L, Estey T, Pappa A, Petersen DR, Vasiliou V. Molecular cloning and baculovirus expression of the rabbit corneal aldehyde dehydrogenase (ALDH1A1) cDNA. DNA Cell Biol. 2003 May;22(5):329-38. […] Quantitative high-throughput screening: a titration-based approach that efficiently identifies biological activities in large chemical libraries. […]
# Buffer: 100 mM Hepes pH 7.5, 0.01% Tween 20. […] The plates were immediately transferred to and read twice on ViewLux High-throughput CCD imager (Perkin-Elmer) 20 minutes apart using 360 nm excitation and 450 nm emission fluorescence protocol. The fluorescence intensity difference between the second and the first time points was used to compute reaction progress.
# Aldehyde dehydrogenase 1A1 (Homo sapiens), sequence (P00352 whole entry, looked up): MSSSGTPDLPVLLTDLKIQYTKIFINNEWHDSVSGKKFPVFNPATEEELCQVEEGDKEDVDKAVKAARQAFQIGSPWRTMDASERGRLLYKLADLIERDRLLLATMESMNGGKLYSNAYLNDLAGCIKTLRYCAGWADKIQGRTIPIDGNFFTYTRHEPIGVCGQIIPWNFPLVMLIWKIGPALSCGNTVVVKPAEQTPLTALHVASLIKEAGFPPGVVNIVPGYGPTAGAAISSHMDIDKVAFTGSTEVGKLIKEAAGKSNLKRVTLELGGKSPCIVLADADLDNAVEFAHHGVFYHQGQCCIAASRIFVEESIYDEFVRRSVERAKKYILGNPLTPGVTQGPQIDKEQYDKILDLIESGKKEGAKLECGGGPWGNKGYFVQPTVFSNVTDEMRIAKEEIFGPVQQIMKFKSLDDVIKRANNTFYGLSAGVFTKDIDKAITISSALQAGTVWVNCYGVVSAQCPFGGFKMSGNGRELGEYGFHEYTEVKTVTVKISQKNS
structure (smiles),measurement,value
C[C@]12CC[C@@H]3C(=CCc4cc(O)ccc43)[C@@H]1CCC2=O,Potency,501 nM (active)
